The text below walks through data of ChEMBL document CHEMBL3988442, “University of Dundee, Small-Polar-MMV Screening Library” (2021).

The campaign covered roughly 48,000 compounds. About 13,000 (27%) showed an effect of 50% or more. The list shows a part of the results.

For this experiment, the system named is Wolbachia pipientis. The experiment can be described thus: Anti-Wolbachia Cell-Based Screen. To be noted: 5 µM. Also noted: scale not given: in the data most compounds retested in dose-response had high values. Format: functional.
Consider `COCC(=O)NC(c1ccc(Cl)cc1)c1noc(C)n1` (stereo not drawn), for which the “Percent Effect” value was found to be 10.23%.

In the case of `COC1CCN(C(=O)Cc2csc(-c3ncccn3)n2)CC1`, the “Percent Effect” value was -12.9%.

For the compound `CC(C)COC(=O)N1CC(=O)N(CCc2ccccc2)CC(O)C1` (stereo not drawn), the “Percent Effect” value came out at 128.8%. Next, `NC(=O)CCn1ccc(NCc2cc(F)ccc2Br)n1`: -14.37%; `CN(Cc1ccccc1)CC(C)(C)NC(=O)c1cnns1`: -3.698%; `CCCc1cc(C(=O)N2CCC3(CC2)CN(CCN(C)C)C(=O)O3)no1`: -10.71%. Next, `COCCC(=O)NCc1ccc(-c2ccccc2C(=O)O)nc1`: 88.43%. As for `CCc1ccc(CN2CCN(c3ccc(Cl)nn3)CC2)nc1`, the “Percent Effect” value was -1.382%. Next, `COCCC1(C(=O)O)CCCN(CC(=O)NCCc2ccccc2)C1` (stereo not drawn): -1.604%; `Cc1nc(NCCc2noc(C3CCCO3)n2)c2sccc2n1` (stereo not drawn): 194.7%. With `CN(C)C(=O)c1nc(CN2CC(Cc3ccccc3)CC2=O)no1` (stereo not drawn), the “Percent Effect” value is on record as 4.683%. As for `Fc1cccc(Nc2nc(N3CCCC3)nc3c2CNCC3)c1`, the “Percent Effect” value came out at 142.6%.

On to `Cc1cc(CN2CCc3nc(C)n(C)c(=O)c3CC2)[nH]n1`, for which the “Percent Effect” value is given as -18.21%.

In the case of `CS(=O)(=O)c1ccc(CNCC2CCN(CCO)CC2)cc1`, the “Percent Effect” value was -3.753%. As to `CN1CC2(CNCCN(C(=O)Nc3ccccc3)C2)CC1=O.O=C(O)C(F)(F)F` (stereo not drawn), the “Percent Effect” value was -22.36%. As for `CCc1noc(CN(CCc2ccccc2)C2CCN(C)CC2)n1`, the figure is 1.802%; as for `CCN1CCC(CNS(=O)(=O)N2CCc3ccccc3C2)C1` (stereo not drawn), 5.13%; as for `Cc1nc(CCN(C)C(=O)CCNC(=O)c2ccccc2F)no1`, -9.414%. As for `CN1CCN2CCN(C(=O)c3cnn4cc(CCO)cnc34)CC2C1` (stereo not drawn), the figure is -3.17%; as for `CN(C)C(=O)N1CCc2c(COCC3CC3)cncc2C1`, -21.89%; as for `COCC1CN(S(=O)(=O)N(C)C)Cc2cnn(CC3CCCC3)c21.O=C(O)C(F)(F)F` (stereo not drawn), -5.811%. As for `Cc1nn(C)cc1CN1C[C@@H]2CC[C@H](C1)N(Cc1c(C)noc1C)C2=O`, the “Percent Effect” value amounted to -0.3171%. Next, `COCCN1CCCC(Cc2cnc(-c3c(C)nn(C)c3C)cn2)C1` (stereo not drawn): 161.1%; `CCN(CC)S(=O)(=O)N1C[C@@H](O)[C@H](Oc2cccc(F)c2)C1`: 71.42%. Turning to `Cc1cc(CNC(=O)CCc2c(C)nc3cc(O)nn3c2C)no1`, the “Percent Effect” value was 92.65%. Next, `OC1(CN(Cc2cccnc2)C2CCCCC2)CNCCOC1` (stereo not drawn): 96.56%; `CN1CC(=O)N(c2cccc(F)c2)CC12CCN(CCO)C2.O=C(O)C(F)(F)F.O=C(O)C(F)(F)F` (stereo not drawn): 1.497%; `NC(=O)c1c(NC(=O)CCC(=O)O)sc2c1CCc1ccccc1-2`: 188.5%. Take `CCN1C[C@@H](C(=O)O)[C@H](c2cccc(OC)c2)C1`: the “Percent Effect” value is given as 8.176%.

On to `CN(Cc1nc(-c2ccccc2)no1)C(=O)CNS(C)(=O)=O`, for which the “Percent Effect” value was -1.951%. On to `Cn1ccc(C(=O)N2CCC3(CCN3c3ncccn3)C2)n1.O=C(O)C(F)(F)F` (stereo not drawn), for which the “Percent Effect” value worked out at 111.1%. Regarding `Cc1cc(SC(C)(C)C)ccc1NC(C)C(=O)NC(N)=O` (stereo not drawn), the “Percent Effect” value is 0.5682%.

`Cc1nn(CCC#N)c(C)c1CCC(=O)N(C)C.Cl`: the “Percent Effect” value was found to be 11.54%.
